High-throughput results deposited in PubChem by National Center for Advancing Translational Sciences (NCATS).
Rows were chosen to be rich in hits. Some 2.5% of all compounds tested hit in one or more screens of this group.
CCT chaperon mod: modulators of cytosolic chaperonin (CCT/TRiC) activity | purified chaperonin ATPase assay, HTRF ADP detection, 30 min | activity change, % (no concentration beside the values), hits read low | hit rate 0.3% among 360,000; in the data active = activity change below about -30%
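TRiC (40 or 20 nM final, by batch activity) in 30 mM Tris pH 7.4, 100 mM KCl, 5 mM MgCl2, 1 mM DTT was treated with compound at 76 uM single dose, then 10 uM ATP, 30 min at 37 °C. ADP was read by HTRF Transcreener.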
Mito fusion act: mitochondrial division inhibition or fusion activation | AID 485298 | Potency, µM (highest dose often 46.1 µM), actives largely listed as activators | hit rate 0.23% among 320,000 | S. cerevisiae fusion-defective mutant growth rescue, CellTiterGlo 48 h; note: nearly all actives have a fitted effect of over 45% in size
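Temperature-sensitive fusion-defective S. cerevisiae (e.g. fzo1-1, mgm1-5) were grown with compound in YPEG medium (3% ethanol, 3% glycerol) for 48 hours at 37C. Growth rescue was measured as viability by CellTiterGlo luminescence after 10 minutes at ambient.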
TDP-43 yeast inh: TDP-43 toxicity inhibition in yeast | TDP-43 expressing yeast growth rescue, BacTiter-Glo, 24 h | hit rate 1.8% among 410,000 | Potency, µM (titrated, usually from 46.1 µM), hits mostly activators; note: nearly all actives have a fitted effect of over 50% in size
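Readout is BacTiter-Glo luminescence of cell growth, so inhibitors register as activators. TDP-43-expressing yeast at OD600=0.02 in galactose medium, after raffinose pregrowth to mid-log, were incubated with compound for 24 hr at 30 deg C.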
Apoferritin bind: binds horse apoferritin like a general anesthetic; P02791; AID 485281; hit rate 0.074% among 350,000; apoferritin/1-aminoanthracene competitive binding, fluorescence; Potency, µM (top dose mostly 77.5 µM), usual class: inhibitors; note: nearly all actives have a fitted effect of over 20% in size
Target sequence (P02791 2-175 limits assumed): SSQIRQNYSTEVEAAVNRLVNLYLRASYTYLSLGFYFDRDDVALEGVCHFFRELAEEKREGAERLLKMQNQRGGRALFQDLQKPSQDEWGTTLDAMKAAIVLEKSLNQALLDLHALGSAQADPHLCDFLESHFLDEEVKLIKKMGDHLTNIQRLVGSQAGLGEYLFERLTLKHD
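Horse-spleen apoferritin (10 uM) in 50% saturated 1-aminoanthracene in PBS was incubated 10 min at room temperature with compound. Fluorescence (ex 380, em 535 nm) was normalized to free and bound 1-AMA, with concentration-response fitted by a four-parameter Hill equation.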
Akt phos inh: blocks phosphorylation of Akt | Neuro2A IGF-stimulated pAkt S473 HTRF, 20 min; hits give low values | activity change, % for hits at 50 µM | hit rate 0.32% among 360,000 | AID 651550; in the data active = activity change below about -80%; inconclusive = mostly about -51% to -80%
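Neuro2A cells (4,500/well, DMEM with 0.5% FBS) were treated with compound at a single 50 µM final concentration, stimulated with 6 nM IGF for 20 min at 37 °C, and lysed. Phospho-Akt Ser473 was read by HTRF as 665/615 ratio ×10^4.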
aSyn rescue: inhibitors of alpha-synuclein toxicity in yeast | Yeast expressing alpha-synuclein, growth rescue, BacTiter-Glo, 24 h | Potency, µM (series often up to 46.1 µM), hits mostly activators | hit rate 0.14% among 370,000; note: nearly all actives have a fitted effect of over 65% in size
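Readout is rescue of growth in alpha-synuclein-expressing yeast, so inhibitors of toxicity appear as activators. Growth after 24 hr at 30 deg C in galactose medium is quantified by luminescence.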
Large screens that a line does not name were inactive. Unless noted, calls come from the whole dose curve; as a rule, active = well fitted curve in the direction sought with a large enough effect; inconclusive = small, poorly fitted or top-dose-only effect, or another doubt; inactive = no such curve, though single readings can be large; an effect the other way counts as inactive or inconclusive.

Nc1ncnc2c1nc(Sc1ccc(Cl)cc1)n2[C@H]1OC2COP(=O)(O)O[C@@H]2C1O (some centres undefined)	none (no result: CCT chaperon mod, TDP-43 yeast inh, Apoferritin bind, Akt phos inh)
Cc1cccc(-n2c(O)c(/C=N/NC(=O)c3ccccc3Cl)c3ccccc3c2=O)n1	CCT chaperon mod -46
Cc1nc2ccccc2c(=O)n1NC(=O)Cc1ccc(Br)cc1	Akt phos inh -81%
COCCNC(=O)CSc1c2c(nc3ccc(Cl)cc13)CCCC2	Mito fusion act 18µM
Cc1ccc(Nc2ncc(C(=O)N3CCN(c4ccc(F)cc4)CC3)c3ccccc23)cc1Cl	TDP-43 yeast inh 13µM (no result: CCT chaperon mod, Mito fusion act, Akt phos inh, aSyn rescue)
Cc1nc2ccccc2nc1-c1csc(-c2ccccc2)n1	none (no result: CCT chaperon mod, Mito fusion act, TDP-43 yeast inh, Apoferritin bind, Akt phos inh)
O=C(NCCc1csc2nc(-c3ccc(F)cc3)nn12)c1ccco1	none (no result: CCT chaperon mod, Mito fusion act, Akt phos inh, aSyn rescue)
C[C@H](CO)N1C[C@H](C)[C@@H](CN(C)C(=O)Nc2ccccc2)Oc2ccc(NC(=O)Nc3ccccc3)cc2C1=O	CCT chaperon mod -44 (no result: Mito fusion act, Apoferritin bind)
Nc1nonc1-n1nnc(C(=O)N/N=C/c2ccc(O)cc2)c1COc1ccc(F)cc1	none
CN(C)Cc1c(C(=O)N/N=C/c2ccc(OCc3c(F)cccc3Cl)cc2)nnn1-c1nonc1N	TDP-43 yeast inh 11µM
COc1ccc(C2=Nn3c(nnc3-c3cc(OC)ccc3OC)SC2)c(OC)c1	none (no result: CCT chaperon mod, Mito fusion act, TDP-43 yeast inh, Akt phos inh, aSyn rescue)
Cc1ccc(CSCCC(=O)NCc2ccc(F)cc2Cl)cc1	TDP-43 yeast inh 22µM (no result: CCT chaperon mod, Mito fusion act, Akt phos inh, aSyn rescue)
Cc1csc2ncnc(N3CCN(S(=O)(=O)c4cccc(C(F)(F)F)c4)CC3)c12	TDP-43 yeast inh 17.8µM
Cc1cccc(NC(=O)c2sc3nc(-c4cc5ccc(O)cc5oc4=O)[nH]c(=O)c3c2C)c1	none (no result: CCT chaperon mod, Mito fusion act, Akt phos inh, aSyn rescue)
O=S1(=O)C2CC3C=CC2(CN1Cc1ccccc1)O3 (centres undefined)	none (no result: CCT chaperon mod, Mito fusion act, TDP-43 yeast inh, Akt phos inh, aSyn rescue)
CC1=CC2=NC(=O)/C(=C\c3cccn3CCOc3ccccc3C)C(=N)N2O1	TDP-43 yeast inh 20µM
N=C1SCC(=O)N1c1ncc(Cc2ccc(F)cc2)s1	TDP-43 yeast inh 10µM
C/C(CCC(=O)OC[C@@H]1O[C@H](C#Cc2ccccc2)C=C[C@@H]1Oc1ccc(C)cc1)=N/O[C@@H](C)c1cn([C@H]2COC[C@H]2O)nn1	none (no result: CCT chaperon mod, Mito fusion act, TDP-43 yeast inh, Akt phos inh, aSyn rescue)
Cc1ccccc1-c1nc(CS(=O)(=O)CC(=O)N2CCN(c3ccccc3)CC2)c(C)o1	TDP-43 yeast inh 12.6µM (no result: CCT chaperon mod, Mito fusion act, Akt phos inh, aSyn rescue)
CCCN1CNc2c(c(=O)[nH]c(=S)n2CCc2cc(C)ccc2C)C1	none (no result: CCT chaperon mod, Mito fusion act, TDP-43 yeast inh, Apoferritin bind, Akt phos inh)
CC(C)Cn1c(-c2cccs2)nc2nc3ccccc3nc21	TDP-43 yeast inh inconclusive
C=CCNC(=O)c1ccc(CSc2nc3ccccc3s2)cc1	TDP-43 yeast inh 17.8µM
Cc1ccc(CNC(=O)CCSCc2ccccc2F)cc1	Apoferritin bind inconclusive
Cc1nnc(SCc2ccc(Cl)c(Cl)c2)s1	TDP-43 yeast inh 13µM, Apoferritin bind inconclusive
O=C(CNC(=O)c1ccccc1Cl)N/N=C/c1ccc2c(c1)OCO2	Apoferritin bind inconclusive
COc1ccccc1[C@H]1C(c2ccc(F)cc2)=NN(c2ccccc2)[C@@H]1CO	TDP-43 yeast inh 28µM (no result: Mito fusion act)
COc1ccccc1[C@H]1C(c2ccccc2)=NN(c2ccccc2)[C@@H]1CO	TDP-43 yeast inh inconclusive, aSyn rescue inconclusive (no result: Mito fusion act)
CCOc1ccc(/C=C/c2nc(C#N)c(N3CCC(C)CC3)o2)cc1	TDP-43 yeast inh inconclusive (no result: CCT chaperon mod, Mito fusion act, Akt phos inh, aSyn rescue)
Cc1cc(Cl)c2oc(C(=O)N3CCN(c4cnccn4)CC3)c(C)c2c1	none (no result: Mito fusion act, Apoferritin bind)
Cc1ccc(CNc2ncnc3onc(-c4ccc(F)cc4)c23)cc1	none (no result: CCT chaperon mod, Mito fusion act, Akt phos inh, aSyn rescue)
CNS(=O)(=O)c1cn(CC(=O)N2CCN(c3ccc(C)cc3C)CC2)cc1S(=O)(=O)NC	none (no result: CCT chaperon mod, Mito fusion act, Akt phos inh, aSyn rescue)
O=C(COc1cccc(Cl)c1)N1CCC(c2nc3ccccc3o2)CC1	TDP-43 yeast inh 28µM (no result: CCT chaperon mod, Mito fusion act, Akt phos inh, aSyn rescue)
CC1/C=C/C=C/C=C/C=C/C=C/C=C/C=C/C(OC2OC(C)C(O)C(N)C2O)CC2O[C@@](O)(CC(O)CC(O)C(O)CCC(O)CC(O)CC(=O)OC(C)[C@H](C)C1O)CC(O)C2C(=O)O (some centres undefined)	none (no result: CCT chaperon mod, Mito fusion act, TDP-43 yeast inh, Akt phos inh, aSyn rescue)
COc1ccc(OC)c(/C=C(\C)C(=O)c2c(C)cc(C)[nH]c2=O)c1	CCT chaperon mod -42 (no result: Mito fusion act, Apoferritin bind)
O=C(NCCCN1CCOCC1)C(=O)NCC1OCCN1S(=O)(=O)c1ccc(Cl)cc1 (centres undefined)	CCT chaperon mod -34 (no result: Mito fusion act, Apoferritin bind)
CN1C(=O)/C(=N\OC(=O)c2cccc3ccccc23)c2ccccc21	TDP-43 yeast inh 18µM, aSyn rescue inconclusive
CCc1ccc(OCCCn2c(CCNC(=O)C3CCCCC3)nc3ccccc32)cc1	none (no result: CCT chaperon mod, Mito fusion act, TDP-43 yeast inh, Apoferritin bind, Akt phos inh)
COc1ccc(CCNC(=O)CCc2cn(Cc3ccccc3Cl)c3ccccc23)c(OC)c1	none (no result: CCT chaperon mod, Mito fusion act, Akt phos inh, aSyn rescue)
